# An excerpt weighted towards active compounds, which were near 7.4% of everything screened.
# NOMO-1 viab: STK33 inhibitor candidate reducing NOMO-1 cell viability. NOMO-1 AML viability, CellTiter-Glo luminescence, 72 h. inhibition, % (concentration not given with the values). 37,000 tested, 7.5% active. AID 2330; in the data active = inhibition above about 80%; inconclusive = no clear call, values can overlap the other calls
# Hedgehog inh: Sonic Hedgehog pathway inhibition; inhibition, % (no concentration beside the values); AID 2313; Shh-LIGHT2 Gli-luciferase reporter, 30 h; 22,000 tested, 2.1% active;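 active = mean inhibition across valid replicates above about 65%, limit read from the data; inconclusive = mean under the limit, yet half or more replicates past it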;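 note: pathway switched on by Shh-conditioned medium diluted 1 in 25 in low serum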
# PD-1 reversal: reversal of PD-1 mediated T-cell inhibition | activation, % (concentration not given with the values) | 29,000 tested, under 10 active | AID 2316 | primary human CD4 T cells, PD-L1 beads, CellTiter-Glo 96 h; call rule not given here;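 note: 0% = median vehicle wells and 100% = positive control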
# YB-1 expression: YB-1 expression inhibition; 30,000 tested, 0.37% active; AID 434959; U2OS, qRT-PCR YB-1 vs CDIP delta delta Cp, 16 h; active compounds read high; zero = DMSO, each unit about twofold; delta delta Cp (YB-1 minus CDIP) (no concentration beside the values);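 active = delta delta Cp rounded down to an integer at or above 3, about 3 SD of DMSO wells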;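 note: higher means less YB-1 transcript or more CDIP transcript relative to DMSO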
# MITF inh: inhibitors of MITF. TRPM1 promoter luciferase, luminescence, 24 h. inhibition, % (concentration not given with the values). 37,000 tested, 0.28% active; in the data active = inhibition above about 85%; inconclusive = no clear call, values can overlap the other calls; inactive = below about 68%;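 note: human melanocyte line stably carrying TRPM1 promoter luciferase reporter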
# An asterisk follows results filed as active; ? = inconclusive; . = no result shown.
SMILES,NOMO-1 viab,Hedgehog inh,PD-1 reversal,YB-1 expression,MITF inh
Cc1ccc(C(C)C)c(OCC(=O)Nc2cccc3ncccc23)c1,60,.,.,.,60
C[C@H](CO)N1C[C@H](C)[C@H](CN(C)Cc2ccccc2)Oc2ccc(NC(=O)Nc3ccc(C(F)(F)F)cc3)cc2C1=O,91*,.,-5,-0.37,14
C[C@H]1CN([C@@H](C)CO)C(=O)c2cc(NC(=O)Nc3ccc(C(F)(F)F)cc3)ccc2O[C@@H]1CN(C)Cc1ccc2c(c1)OCO2,101*,.,-5,-0.93,-12
C[C@H]1CN([C@@H](C)CO)C(=O)c2cccc(NC(=O)C3CCCCC3)c2O[C@H]1CN(C)Cc1ccc(-c2ccccc2)cc1,87*,3,0,0.36,-1
N#Cc1cccc(C#N)c1Oc1ccc(S(=O)(=O)NCc2ccco2)cc1,33,1,-1,-0.5,11
CC(=O)N/C(=C/c1ccc(Cl)c(Cl)c1)C(=O)O,17,0,2,-0.22,-17
CN(c1cccc(NS(=O)(=O)c2ccc3c(c2)OCCO3)c1)S(C)(=O)=O,-2,.,.,.,36
C[C@H]1CN([C@@H](C)CO)C(=O)Cc2cc(NS(=O)(=O)c3cccs3)ccc2O[C@H]1CN(C)Cc1ccc(Oc2ccccc2)cc1,70,-5,1,0.15,-3
COc1ccc(CN2C(=O)C(O)(CC(=O)c3cccnc3)c3ccccc32)cc1OC (configuration not stated),106*,.,-4,.,2
N#Cc1c(N)nc(Sc2ccc(Cl)cc2)c(C#N)c1-c1ccccc1,102*,52,0,0.33,10
C[C@@H]1CN([C@@H](C)CO)C(=O)Cc2cc(NC(=O)Nc3cccc4ccccc34)ccc2O[C@@H]1CN(C)Cc1ccc(C(F)(F)F)cc1,117*,13,-6,-9.1,38
Cc1ccc(S(=O)(=O)N(C)C[C@@H]2Oc3c(NC(=O)CCCCCC(=O)Nc4ccccc4N)cccc3C(=O)N([C@H](C)CO)C[C@@H]2C)cc1,111*,.,0,-0.93,30
CC(=O)Nc1ccc(S(=O)(=O)NCc2ccc3[nH]c4c(c3c2)CCCC4)cc1,11,.,1,.,-9
COc1ccc(NC(=O)CN(C)S(=O)(=O)c2ccc(F)cc2)cc1OC,-27,.,2,.,-13
COc1ccc(NC(=O)Nc2cccc3c2O[C@@H](CN(C)S(=O)(=O)c2ccc(OC)cc2)[C@H](C)CN([C@H](C)CO)C3=O)cc1,16,-14,-2,0.079,0
C[C@@H]1CN([C@@H](C)CO)C(=O)Cc2cc(NC(=O)Nc3cccc4ccccc34)ccc2O[C@@H]1CN(C)Cc1ccc(-c2ccccc2)cc1,52,26,-1,0.19,-2
O=C(Nc1ccccc1Cl)c1cc2ccccc2cc1O,132*,.,-4,-0.35,36
C[C@@H]1CN([C@H](C)CO)C(=O)c2cc(NC(=O)Nc3ccc(C(F)(F)F)cc3)ccc2O[C@H]1CN(C)S(=O)(=O)c1ccccc1,52,-9,3,-0.42,-29
C[C@@H]1CN([C@@H](C)CO)C(=O)Cc2cc(NC(=O)NC3CCCCC3)ccc2O[C@@H]1CN(C)Cc1ccc(Cl)c(Cl)c1,111*,30,.,0.22,48
CC(=O)OC[C@@]12C(=O)C[C@@H](C)[C@]3(C[C@@H](c4ccoc4)OC3=O)[C@H]1CC[C@H](O)[C@]21CO1,6,-3,1,0.79,-7
C[C@H](CO)N1C[C@H](C)[C@H](CN(C)Cc2ccc(C(=O)Nc3ccccc3N)cc2)Oc2ccc(NC(=O)Nc3ccc(C(F)(F)F)cc3)cc2CC1=O,140*,.,-3,-0.15,17
C[C@@H]1CN([C@@H](C)CO)C(=O)Cc2cc(NC(=O)C3CCCCC3)ccc2O[C@@H]1CN(C)Cc1ccc(Oc2ccccc2)cc1,95*,?,.,0.11,10
C[C@H](CO)N1C[C@H](C)[C@H](CN(C)S(=O)(=O)c2cccs2)Oc2ccc(NC(=O)Nc3ccc(F)cc3)cc2C1=O,21,-17,-1,-0.097,-69
C[C@@H]1CN([C@H](C)CO)C(=O)Cc2cc(NC(=O)Nc3cccc4ccccc34)ccc2O[C@@H]1CN(C)Cc1ccc(-c2ccccc2)cc1,94*,20,-3,-0.1,0
Cc1cc(NS(=O)(=O)c2ccc(NC(=O)c3csc4ccccc34)cc2)no1,-11,.,0,.,39
SMILES,NOMO-1 viab,Hedgehog inh,PD-1 reversal,YB-1 expression,MITF inh
CNc1cc2ncnc(Nc3cccc(Br)c3)c2cc1N,97*,57,6,-15,-5
O=C(COc1cc(O)c2c(=O)c3ccccc3oc2c1)c1ccc(Cl)cc1,117*,.,-8,.,32
COc1ccc(NC(=O)Nc2ccc3c(c2)C(=O)N([C@H](C)CO)C[C@H](C)[C@@H](CN(C)Cc2ccc(C(F)(F)F)cc2)O3)cc1,107*,10,-2,-0.4,27
O=C(NC1CCN(C(=O)C2CCC2)CC1)C1CCCCC1,8,-1,0,0.085,-13
C[C@@H]1CN([C@H](C)CO)C(=O)c2cc(NC(=O)Nc3ccc(C(F)(F)F)cc3)ccc2O[C@H]1CN(C)Cc1ccc(C(=O)Nc2ccccc2N)cc1,54,.,0,-0.22,7
COc1ccc(Br)cc1C(Nc1ccccn1)c1cc(Cl)c2cccnc2c1O (configuration not stated),114*,.,.,.,51
Cc1ccc(S(=O)(=O)NCc2ccccc2)cc1,12,.,-1,-0.37,-24
C[C@@H]1CCCCO[C@H](CN(C)S(=O)(=O)c2ccc(Cl)cc2)[C@@H](C)CN([C@H](C)CO)C(=O)c2cc(NC(=O)Nc3ccc(C(F)(F)F)cc3)ccc2O1,98*,32,-5,-0.044,15
CCCCCCC[C@@H](O)CC(=O)CCc1ccc(O)c(OC)c1,41,14,1,-0.25,2
C=CC(C)(C)[C@@]12C[C@H]3C(=O)Nc4ccccc4C(=O)N3[C@@H]1Nc1ccccc12,92*,-11,2,-0.54,-8
S=C(NCC1CCCO1)Nc1cnn(Cc2ccc(Cl)cc2)c1 (configuration not stated),3,.,0,.,-5
C[C@@H]1CN([C@H](C)CO)C(=O)Cc2cc(NC(=O)Nc3ccc(F)cc3)ccc2O[C@H]1CN(C)Cc1ccc(C(=O)Nc2ccccc2N)cc1,15,.,0,-0.17,-3
C[C@@H]1CN([C@H](C)CO)C(=O)c2cc(NC(=O)Nc3cccc4ccccc34)ccc2O[C@@H]1CN(C)Cc1ccc(C(=O)Nc2ccccc2N)cc1,105*,.,-2,-0.48,4
CN1CCN2c3ncccc3Cc3ccccc3C2C1 (configuration not stated),-25,-17,-2,-0.28,-3
CCOC(=O)CCS(=O)(=O)c1nc(-c2ccccc2)cc(C(F)(F)F)n1,115*,.,-16,.,61
C[C@H](CO)N1C[C@H](C)[C@@H](CN(C)Cc2ccc(C(F)(F)F)cc2)Oc2ccc(NC(=O)Nc3ccc(F)cc3)cc2C1=O,119*,29,-1,-0.009,56
Cc1ccc(N(C(C)C(=O)Nc2c(C)cc(C)cc2C)S(C)(=O)=O)cc1 (configuration not stated),19,.,0,.,-6
